This passage reports Potency, viability change, negative = cytotoxic and activity change, negative = cytotoxicity results from PubChem BioAssay (Tox21).

Inconclusive results are not listed. Unmarked numbers belong to inactive results. The source made the active and inactive calls. Calls come from the whole dose curve; as a rule, active = well fitted cell-killing curve with a large enough effect in the repeat runs; inconclusive = weak or mixed curves, or effect the other way; inactive = flat fitted curve, though single readings scatter.

Assay [1] is described as follows: cAMP Responsive Elements (CRE) small molecule antagonists, cell-based qHTS assay: qHTS cell viability counter screen (AID 2060913). Note: nearly all actives have a fitted effect of over 40% in size. The method, boiled down: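 CRE-bla HEK293T cells were seeded in assay medium with 10% dialyzed FBS, incubated 18 hrs at 37 C, then exposed to compounds plus 0.25 uM final NKH477 for 3 hrs. Viability was read by CellTiter-Glo luminescence after 30 min, in the same wells.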
(qHTS replaces the single test concentration by a dilution series.)

A short description of assay [2]: cAMP Responsive Elements (CRE) small molecule agonists, cell-based qHTS assay: qHTS cell viability counter screen (AID 2060914). Note: nearly all actives have a fitted effect of over 50% in size. The method, boiled down:
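Luminescence read-out (CellTiter-Glo, 30 min RT) of ATP-based viability in CRE-bla HEK 293T cells, run in the same wells as the β-lactamase reporter assay after 3 h compound treatment at 37 °C.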
% is set by controls: 0 for no effect and ±100 for the full control effect.

Consider `CN(C)CCC(c1ccccc1)c1ccccn1` (centres undefined), for which the Potency entry in assay [1] and in assay [2] was “inactive” throughout.
Regarding `O=C(O)c1ccccc1Nc1cc(Cl)ccc1C(=O)O`, in assay [1], the viability change, negative = cytotoxic is -0.998% [at 18.9 µM]. The activity change, negative = cytotoxicity in assay [2] is 0.206% [at 18.9 µM].
Regarding `Cc1cccc(C)c1NC(=O)c1cc(S(N)(=O)=O)c(Cl)cc1O`, the Potency entry in assay [1] and in assay [2] was “inactive” throughout.
As for `CC(C)CC(=O)CC(C)C`, the Potency entry in assay [1] and in assay [2] was “inactive” each time.
Consider `Cc1cc2cc3c(C)cc(=O)oc3c(C)c2o1`, for which the Potency result in assay [1] and in assay [2] was “inactive” each time.
As for `FC(F)(F)c1ccccc1-n1ccnc1`, the Potency result in assay [1] and in assay [2] was “inactive” each time.
As for `Oc1ccccc1-c1nnco1`, the Potency entry in assay [1] and in assay [2] was “inactive” in each case.
As to `CCCCCCC#CC(=O)OC`, the Potency entry in assay [1] and in assay [2] was “inactive” throughout.
Take `CC(C)Cc1ccc(CC(=O)O)cc1`: the Potency result in assay [1] and in assay [2] was “inactive” each time.
On to `Cc1ccccc1C(OCCN(C)C)c1ccccc1` (centres undefined), for which the Potency result in assay [1] and in assay [2] was “inactive” each time.
In the case of `O=C(O)c1cccc(N(Cc2cccnc2)c2ccc(OC(F)F)c(OC(F)F)c2)c1`, the Potency result in assay [1] and in assay [2] was “inactive” each time.
For the compound `CC1=CC[C@H](CC=O)C1(C)C`, the Potency result in assay [1] and in assay [2] was “inactive” throughout.
With `C=C(C)C(=O)OCC(C)(C)COC(=O)C(=C)C`, the Potency result in assay [1] and in assay [2] was “inactive” each time.
Consider `Cc1ccc(CO)cc1`, for which the Potency result in assay [1] and in assay [2] was “inactive” in each case.
With `c1cnccn1`, the Potency result in assay [1] and in assay [2] was “inactive” throughout.
As for `CCc1cnc(C(=O)O)c(C(=O)O)c1`, the Potency result in assay [1] and in assay [2] was “inactive” each time.
As to `CN(C)C(=O)Oc1cccc([N+](C)(C)C)c1`, the Potency entry in assay [1] and in assay [2] was “inactive” throughout.
Consider `Oc1ccccc1F`, for which the Potency result in assay [1] and in assay [2] was “inactive” in each case.
With `NC(=O)Cc1cccc2ccccc12`, the Potency result in assay [1] and in assay [2] was “inactive” each time.
With `CC1=C(/C=C/C(C)=C/C=C/C(C)=C\C=O)C(C)(C)CCC1`, the Potency entry in assay [1] and in assay [2] was “inactive” each time.
For `CCOC(=O)Cn1cccc1-c1nc(-c2ccc(OC)cc2)c(-c2ccc(OC)cc2)s1`, the Potency result in assay [1] and in assay [2] was “inactive” each time.
Regarding `COC(=O)CC(C(C)=O)C(=O)OC` (centres undefined), the Potency entry in assay [1] and in assay [2] was “inactive” throughout.
Regarding `CCOC(=O)C1=C(C)NC(C)=C(C(=O)OC)C1c1cccc(Cl)c1Cl` (centres undefined), the Potency result in assay [1] and in assay [2] was “inactive” each time.
Turning to `CS(=O)(=O)O`, the Potency entry in assay [1] and in assay [2] was “inactive” throughout.
Take `O=C(O)c1cc(C(=O)O)cc(C(=O)O)c1`: the Potency entry in assay [1] and in assay [2] was “inactive” throughout.
As for `CC1COc2c(N3CCN(C)CC3)c(F)cc3c(=O)c(C(=O)O)cn1c23` (centres undefined), the Potency result in assay [1] and in assay [2] was “inactive” throughout.
As for `CCn1cc(C(=O)O)c(=O)c2cc(F)c(N3CCN(C)CC3)cc21`, in assay [1], the viability change, negative = cytotoxic is 3.1% [at 18.9 µM]. The activity change, negative = cytotoxicity in assay [2] is 12% [at 18.9 µM].
With `O=Cc1ccc(F)c(Br)c1`, the Potency result in assay [1] and in assay [2] was “inactive” throughout.
With `CCOC(=O)C(=O)CCCCCCl`, the Potency entry in assay [1] and in assay [2] was “inactive” throughout.
Regarding `CCOC(=O)[C@H](O)[C@@H](O)C(=O)OCC`, the Potency entry in assay [1] and in assay [2] was “inactive” each time.
`CC(C)=CCCC(C)CCOC=O` (centres undefined): the Potency entry in assay [1] and in assay [2] was “inactive” throughout.
`Cn1c(=O)c2c(ncn2CCO)n(C)c1=O`: the Potency entry in assay [1] and in assay [2] was “inactive” each time.
Take `O=S1(=O)CC=CC1`: the Potency result in assay [1] and in assay [2] was “inactive” throughout.
Regarding `CC(CN=Cc1ccccc1O)N=Cc1ccccc1O` (centres undefined), the Potency result in assay [1] and in assay [2] was “inactive” each time.
Turning to `CCN(CC)CCOC(=O)C1(c2ccccc2)CCCC1`, the Potency result in assay [1] and in assay [2] was “inactive” in each case.
With `CN(C)CC[C@@H](c1ccc(Br)cc1)c1ccccn1`, the Potency result in assay [1] and in assay [2] was “inactive” throughout.
With `C=CC(=O)OCC[N+](C)(C)C`, the Potency entry in assay [1] and in assay [2] was “inactive” throughout.
Take `CCC(C)SSC(C)CC` (centres undefined): the Potency entry in assay [1] and in assay [2] was “inactive” in each case.
Turning to `C=CC(C)CCCC(C)(C)O` (centres undefined), the Potency entry in assay [1] and in assay [2] was “inactive” each time.
As to `C[Si](C)=O`, the viability change, negative = cytotoxic in assay [1] is 7.47% [at 8.39 µM]. Also, the activity change, negative = cytotoxicity in assay [2] is -0.0708% [at 8.39 µM].
With `CC(=O)OC1CCCCC1C(C)(C)C` (centres undefined), the Potency entry in assay [1] and in assay [2] was “inactive” throughout.
Turning to `C/C=C/c1ccc(OC)cc1`, the Potency entry in assay [1] and in assay [2] was “inactive” each time.
With `O=C(CC(=O)C(F)(F)F)c1ccccc1`, the Potency entry in assay [1] and in assay [2] was “inactive” each time.
Regarding `Nc1ccc(S(=O)(=O)NCc2ccccc2)cc1`, the Potency entry in assay [1] and in assay [2] was “inactive” throughout.
As for `O=C(O)C(O)[C@H](O)[C@@H](O)[C@H](O)[C@H](O)CO` (some centres undefined), the Potency result in assay [1] and in assay [2] was “inactive” each time.
As for `CC(=O)OC(C)(C)C`, the Potency entry in assay [1] and in assay [2] was “inactive” in each case.
For `CCN(CC)c1ccc(C(=O)c2ccccc2C(=O)O)c(O)c1`, the Potency entry in assay [1] and in assay [2] was “inactive” throughout.
For `CCOC(=O)c1ccc(NC(=O)CN2CCCCC2)cc1`, the Potency result in assay [1] and in assay [2] was “inactive” in each case.
Consider `CC(C)c1ccc(S(=O)(=O)O)cc1`, for which the Potency entry in assay [1] and in assay [2] was “inactive” throughout.
Turning to `CCCCOC(=O)CC`, the Potency result in assay [1] and in assay [2] was “inactive” each time.
As for `COc1ccccc1OCC(O)CO` (centres undefined), the Potency entry in assay [1] and in assay [2] was “inactive” throughout.
As to `CC(C)Oc1ccccc1O`, the Potency result in assay [1] and in assay [2] was “inactive” in each case.
As to `CCCC[O][Al]([O]CCCC)[O]CCCC`, the Potency result in assay [1] and in assay [2] was “inactive” each time.
For the compound `Cc1ccc(S(=O)(=O)O)c(C)c1`, the Potency entry in assay [1] and in assay [2] was “inactive” each time.
For `CCN(CC)C(C)=O`, the Potency entry in assay [1] and in assay [2] was “inactive” in each case.
In the case of `ON=C1CCCC1`, the Potency entry in assay [1] and in assay [2] was “inactive” each time.
For `O=c1oc2c(O)c(O)cc3c(=O)oc4c(O)c(O)cc1c4c23`, in assay [1], the viability change, negative = cytotoxic is 2.4% [at 18.9 µM]. Besides, in assay [2], the activity change, negative = cytotoxicity is -1.77% [at 18.9 µM].
